Reference: PubChem BioAssay (NCATS)
Records with an inconclusive call do not appear. Calls of active or inactive are those of the source. Calls come from the whole dose curve; as a rule, active = well fitted curve in the direction sought with a large enough effect; inconclusive = small, poorly fitted or top-dose-only effect, or another doubt; inactive = no such curve, though single readings can be large; an effect the other way counts as inactive or inconclusive.

Key:
[1] = P-glycoprotein substrates identified in KB-8-5-11 adenocarcinoma cell line, qHTS therapeutic library screen (AID 1346987); note: nearly all actives have a fitted effect of over 65% in size; for activity change, negative = cytotoxicity: series mostly up to about 44 µM
In short: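 KB-8-5-11, a colchicine-selected P-gp-overexpressing KB-3-1 subline, was grown without colchicine for the assay. Cells were seeded at 500 cells/well, dosed in concentration-response and incubated 72 h at 37 degree C, 5% CO2. Viability was read by CellTiter-Glo luminescence.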

[2] = tested on: Zika virus NS2B-NS3 protease (unlinked complex); test: Primary screen GU Rhodamine qHTS for Zika virus inhibitors: Unlinked NS2B-NS3 protease assay (AID 1347159); note: nearly all actives have a fitted effect of over 60% in size
In short: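 Compounds, tested up to 114 microM, were incubated for 15 minutes with 25 nM unlinked NS2B-NS3 protease at pH 8.0. Cleavage of 1.5 microM Rhodamine110 substrate was then followed by fluorescence for 15 minutes.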

[3] = tested on: Zika virus NS2B-NS3 protease (linked construct); test: Primary screen NINDS Rhodamine qHTS for Zika virus inhibitors (AID 1347160); note: nearly all actives have a fitted effect of over 55% in size
In short: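 Percent inhibition, normalized to uninhibited and enzyme-free controls, is fitted to a 4-parameter Hill equation. Fluorescence change comes from a 15-min cleavage of 1.5 microM bis-peptide Rhodamine110 substrate by 25 nM linked NS2B-NS3 at room temperature.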
% is set by controls: 0 for no effect and ±100 for the full control effect.

C/C(=C\CCC(C)C1CC(O)C2(C)C3CCC4C(C)(C)C(OC5OCC(O)C(O)C5O)CCC45CC35CC(O)C12C)C(=O)O (stereo unspecified)
inactive: Potency [1] | Potency [2] | Potency [3]

NC(=O)c1ccc(F)c2c1C[C@@H](N(C1CCC1)C1CCC1)CO2
inactive: Potency [1] | Potency [2] | Potency [3]

COc1c(C)c(OCC(O)C(C)(C)O)cc2c1CNC2=O (stereo unspecified)
inactive: Potency [1] | Potency [2] | Potency [3]

C/C=C(\C)C(=O)OC[C@H]1O[C@@H](O[C@H]2[C@@H](O[C@H]3O[C@H](COC(=O)/C(C)=C/C)[C@@H](O)[C@H](O)[C@H]3O[C@@H]3O[C@H](COC(=O)/C(C)=C/C)[C@@H](O)[C@H](OC(=O)/C(C)=C/C)[C@H]3O)O[C@H](COC(=O)/C(C)=C/C)[C@@H](O)[C@@H]2O)[C@H](O)[C@@H](O)[C@@H]1O
inactive: activity change, negative = cytotoxicity [1] 0.351% [at 9.29 µM] | Potency [2] | Potency [3]

C[C@@H]1O[C@@H](O[C@H]2[C@H](OC(=O)[C@]34CCC(C)(C)C[C@H]3C3=CCC5[C@@]6(C)C[C@@H](O)[C@@H](O)[C@@](C)(CO)C6[C@H](O)C[C@@]5(C)[C@]3(C)CC4)OC[C@H](O)[C@@H]2O)[C@H](O)[C@H](O)[C@H]1O[C@@H]1OC[C@@H](O)[C@H](O[C@H]2O[C@H](C)[C@@H](O)[C@H](O)[C@@H]2O)[C@H]1O (stereo partly specified)
inactive: activity change, negative = cytotoxicity [1] 2.85% [at 9.29 µM] | Potency [2] | Potency [3]

CCCN1CCC[C@@H](c2cccc(S(C)(=O)=O)c2)C1
inactive: Potency [1] | Potency [2] | Potency [3]

CCC(=O)N1CCc2cc(OC)c(O)cc2C1
inactive: Potency [1] | Potency [2] | Potency [3]
